Potency and outcome data for 28 compounds are collected here from PubChem BioAssay (Tox21).

Several values for one entry are separate records, joined by “and”; a condition that tells them apart may be missing. Equal values may be shown once. Results filed as inconclusive are left out. More than one record can exist for a structure, and the calls need not agree. Activity calls are given as the source filed them. Unless noted, the call rests on the fitted dose curve; in most records, active means well fitted curve in the direction sought with a large enough effect in the repeat runs; inconclusive means weak or mixed curves; inactive means no such curve, though single readings can be large; an effect the other way counts as inactive or inconclusive.

The nature of assay [1]: qHTS assay to identify small molecule antagonists of the thyroid receptor (TR) signaling pathway (AID 743065). Further: series mostly up to about 70 µM; nearly all actives have a fitted effect of over 55% in size. The method in brief: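 GH3.TRE-Luc rat pituitary cells (two TREs driving luciferase) were dosed with compound, then stimulated with 1 nM T3 (final) for 23.5 h at 37 C. ONE-Glo luminescence was the read-out, with CellTiter-Fluor fluorescence as the cytotoxicity counter-screen.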
(qHTS replaces the single test concentration by a dilution series.)

The test system of assay [2] is thyroid hormone receptor (rat, GH3 cells). The assay is described as follows: qHTS assay to identify small molecule agonists of the thyroid receptor (TR) signaling pathway (AID 743066; calls by dose curve; further: potency means the concentration at half of the fitted maximal effect).
For assay [3], the target named is Estrogen receptor (Homo sapiens) (UniProt P03372). The assay is described as follows: qHTS assay to identify small molecule antagonists of the estrogen receptor alpha (ER-alpha) signaling pathway (AID 743069; active means well fitted curve in the direction sought with a large enough effect in the signal ratio in the repeat runs, not every such curve was filed as active; the % refers to the signal ratio). The essentials: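 In this cell-based reporter format, GripTite HEK293 cells harbouring ER-alpha-UAS-bla were grown overnight with 2% charcoal-stripped FBS, dosed with DMSO-dissolved compounds, then challenged with 17beta-estradiol. After 18 hr at 37C, beta-lactamase activity was detected by FRET fluorescence.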
Chain of Estrogen receptor (Homo sapiens) (P03372 whole entry, looked up): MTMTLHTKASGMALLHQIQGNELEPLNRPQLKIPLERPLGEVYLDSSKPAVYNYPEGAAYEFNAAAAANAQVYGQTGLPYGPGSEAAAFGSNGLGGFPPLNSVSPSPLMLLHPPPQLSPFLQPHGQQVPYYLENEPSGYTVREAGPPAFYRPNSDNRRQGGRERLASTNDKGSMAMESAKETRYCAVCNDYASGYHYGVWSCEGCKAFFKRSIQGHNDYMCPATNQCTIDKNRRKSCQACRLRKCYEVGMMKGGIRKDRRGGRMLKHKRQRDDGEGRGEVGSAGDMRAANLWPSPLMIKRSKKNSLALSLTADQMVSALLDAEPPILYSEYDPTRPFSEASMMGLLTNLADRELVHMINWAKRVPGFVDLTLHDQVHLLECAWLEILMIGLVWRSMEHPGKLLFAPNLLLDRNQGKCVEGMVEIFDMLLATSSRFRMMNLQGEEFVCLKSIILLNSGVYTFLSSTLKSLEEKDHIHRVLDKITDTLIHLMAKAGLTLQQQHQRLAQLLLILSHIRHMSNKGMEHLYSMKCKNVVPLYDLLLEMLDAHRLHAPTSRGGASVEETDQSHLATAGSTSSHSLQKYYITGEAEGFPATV

Assay [4] is described as follows: qHTS assay to identify small molecule antagonists of the estrogen receptor alpha (ER-alpha) signaling pathway - cell viability counter screen (AID 743074; calls by dose curve; further: nearly all actives have a fitted effect of over 45% in size).
In assay [5] the target is Estrogen receptor (Homo sapiens) (UniProt P03372). The assay is described as follows: qHTS assay to identify small molecule agonists of the estrogen receptor alpha (ER-alpha) signaling pathway (AID 743075; calls by dose curve).
For assay [6] the target is unchanged. The assay is described as follows: qHTS assay to identify small molecule agonists of the estrogen receptor alpha (ER-alpha) signaling pathway using the BG1 cell line (AID 743079). Further: nearly all actives have a fitted effect of over 20% in size. Further: potency means the concentration at half of the fitted maximal effect.
A short description of assay [7]: qHTS assay to identify small molecule antagonists of the estrogen receptor alpha (ER-alpha) signaling pathway using the BG1 cell line (AID 743080; calls by dose curve;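 further: BG1 cells stimulated with 17beta-estradiol alongside compound; series mostly up to about 70 µM; nearly all actives have a fitted effect of over 25% in size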). The method in brief:
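Quantitative HTS on the Tox21 10K library: BG1 cells with endogenous ER-alpha and ERE-luciferase reporter, 17beta-estradiol stimulation, 21.5 h compound exposure, luminescence endpoint with parallel fluorescence cytotoxicity counter-read.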

Assay [8] in a line: qHTS assay to identify small molecule antagonists of the estrogen receptor alpha (ER-alpha) signaling pathway using the BG1 cell line - cell viability counter screen (AID 743081).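 Further: compound given together with 17beta-estradiol as the ER stimulus; series mostly up to about 70 µM; nearly all actives have a fitted effect of over 45% in size.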
A further assay has as its target Aromatase (Homo sapiens) (UniProt P11511). The assay is described as follows: qHTS assay to identify aromatase inhibitors (AID 743083). Further: series mostly up to about 70 µM; nearly all actives have a fitted effect of over 55% in size.

Chain of Aromatase (Homo sapiens) (P11511 whole entry, looked up): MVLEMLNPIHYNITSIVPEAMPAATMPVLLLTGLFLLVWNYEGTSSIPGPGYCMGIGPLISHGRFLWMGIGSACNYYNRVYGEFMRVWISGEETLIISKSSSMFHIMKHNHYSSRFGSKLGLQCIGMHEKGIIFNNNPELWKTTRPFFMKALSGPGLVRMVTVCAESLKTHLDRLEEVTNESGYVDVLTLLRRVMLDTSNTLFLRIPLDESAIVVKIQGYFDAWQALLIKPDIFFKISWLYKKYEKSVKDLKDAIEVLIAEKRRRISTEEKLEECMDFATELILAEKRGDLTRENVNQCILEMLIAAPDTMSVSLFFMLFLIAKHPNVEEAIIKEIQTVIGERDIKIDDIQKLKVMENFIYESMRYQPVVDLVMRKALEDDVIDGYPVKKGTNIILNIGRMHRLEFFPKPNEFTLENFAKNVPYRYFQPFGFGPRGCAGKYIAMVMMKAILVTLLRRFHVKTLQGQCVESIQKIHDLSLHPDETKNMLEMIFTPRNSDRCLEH

For `Cc1ccc(O)c(C)c1`, the Potency entry (in assay [1]; in assay [2]; in assay [3]; in assay [6]; with Aromatase (Homo sapiens)) was “inactive” throughout. The result in [4], in assay [5], in assay [7] and in assay [8] was inactive.

On to `COC(C)(C)CCCC(C)C/C=C/C(C)=C/C(=O)OC(C)C` (centres undefined), for which the Potency result (in [1]; in [2]; with Aromatase (Homo sapiens)) was “inactive” throughout. Also, the result in [4] and in assay [8] was inactive.

`CC[N+](=O)[O-]`: the Potency entry (in [1]; in assay [2]; with Aromatase (Homo sapiens)) was “inactive” in each case. Also, the call in assay [4] and in assay [8] was inactive.

In the case of `C=CC#N`, the Potency entry (in assay [1]; in assay [2]; in [3]; in assay [6]; with Aromatase (Homo sapiens)) was “inactive” in each case. In addition, the result in assay [4], in [5], in assay [7] and in assay [8] was inactive.

Turning to `C=CC(=O)OCCCCCC(C)C`, the Potency result (in assay [1]; in [2]; in [3]; in the assay with Aromatase (Homo sapiens)) was “inactive” each time. Moreover, the compound was called inactive in assay [4], in [5], in assay [7] and in assay [8]. Moreover, the Potency in assay [6] is 80.9 µM (active) and inactive.

For `C[C@]12CC[C@H](O)CC1=CC[C@@H]1[C@@H]2CC[C@]2(C)C(=O)CC[C@@H]12`, the Potency entry (in [1]; in assay [2]; with Aromatase (Homo sapiens)) was “inactive” in each case. Further, the outcome in assay [4] and in assay [8] was inactive.

Regarding `ClCCOCCCl`, the Potency result (in assay [1]; in [2]; with Aromatase (Homo sapiens)) was “inactive” throughout. In addition, the outcome in assay [4] and in [8] was inactive.

Turning to `CCOP(=S)(OCC)Oc1ccc([N+](=O)[O-])cc1`, the Potency entry (in assay [1]; in assay [2]; with Aromatase (Homo sapiens)) was “inactive” throughout. For the same compound, the compound was called inactive in assay [4] and in assay [8].

As for `[N-]=[N+]=CC(=O)OC[C@H](N)C(=O)O`, the Potency result in assay [1] and in [2] was “inactive” each time. Besides, the compound was classed as inactive in assay [4] and in assay [8].

For `OCCCCO`, the Potency result (in [1]; in assay [2]; with Aromatase (Homo sapiens)) was “inactive” each time. Also, the result in [4] and in assay [8] was inactive.

For the compound `Cc1cccc(C)c1NC(=O)CN1CCCC1=O`, the Potency entry (in [1]; in assay [2]; in [3]; in [6]; in the assay with Aromatase (Homo sapiens)) was “inactive” each time. The compound was classed as inactive in [4], in assay [5], in assay [7] and in assay [8].

Take `COP(=S)(OC)SCN1C(=O)c2ccccc2C1=O`: the Potency result (in assay [1]; in [2]; with Aromatase (Homo sapiens)) was “inactive” throughout. In addition, the outcome in [4] and in assay [8] was inactive.

Take `Cl/C=C/Cl`: the Potency result (in assay [1]; in [2]; in assay [3]; in assay [6]; in the assay with Aromatase (Homo sapiens)) was “inactive” in each case. Also, the result in assay [4], in [5], in [7] and in assay [8] was inactive.

As to `Nc1ccc([As](=O)(O)O)cc1`, the Potency result (in assay [1]; in assay [2]; in assay [3]; in [6]; with Aromatase (Homo sapiens)) was “inactive” in each case. The compound was called inactive in assay [4], in assay [5], in assay [7] and in [8].

In the case of `C=C(C)C(=O)OCC(CC)CCCC` (centres undefined), the Potency entry (in assay [1]; in [2]; in assay [3]; in assay [6]; with Aromatase (Homo sapiens)) was “inactive” throughout. For the same compound, the compound was called inactive in assay [4], in assay [5], in assay [7] and in assay [8].

On to `CC(=O)/C=C/c1ccccc1`, for which the compound was called inactive in assay [4] and in [8]. Besides, the Potency entry with Aromatase (Homo sapiens) was “inactive”.

Regarding `Nc1cccc(Cl)c1`, the Potency result (in assay [1]; in [2]; in assay [3]; in assay [6]; in the assay with Aromatase (Homo sapiens)) was “inactive” each time. Further, the outcome in [4], in [5], in [7] and in [8] was inactive.

Take `CN(C)C(=O)Nc1cccc(C(F)(F)F)c1`: the Potency result (in [1]; in assay [2]; in the assay with Aromatase (Homo sapiens)) was “inactive” throughout. The compound was called inactive in assay [4] and in assay [8].

Regarding `Cc1ccc(N)cc1`, the Potency entry (in assay [1]; in the assay with Aromatase (Homo sapiens)) was “inactive” in each case. For the same compound, the Potency result in assay [2] was “inactive and 77 µM (active)”. The call in assay [4] and in [8] was inactive.

With `NNc1ccccc1`, the Potency result (in assay [2]; with Aromatase (Homo sapiens)) was “inactive” in each case. In addition, the result in assay [4] and in [8] was inactive.

Turning to `O=C(O)C1C(C(=O)O)C2(Cl)C(Cl)=C(Cl)C1(Cl)C2(Cl)Cl` (centres undefined), the Potency result (in assay [1]; in assay [2]; in [3]; in assay [6]; in the assay with Aromatase (Homo sapiens)) was “inactive” in each case. Further, the outcome in assay [4], in assay [5], in assay [7] and in assay [8] was inactive.

Take `CCCCCCCCCCCCCCCCCC(=O)O`: the result in [4] and in assay [8] was inactive.

For the compound `Cc1ccc(N=C=O)cc1N=C=O`, the Potency entry (in assay [1]; in [2]; with Aromatase (Homo sapiens)) was “inactive” each time. Besides, the outcome in [4] and in assay [8] was inactive.

Take `Nc1ccc(N)cc1`: the Potency result (in assay [1]; in assay [2]; in the assay with Aromatase (Homo sapiens)) was “inactive” each time. For the same compound, the outcome in [4] and in assay [8] was inactive.

For the compound `COS(=O)(=O)OC`, the Potency entry (in [1]; in assay [2]; in assay [3]; in assay [6]; with Aromatase (Homo sapiens)) was “inactive” in each case. Besides, the compound was called inactive in assay [4], in [5], in assay [7] and in [8].

Turning to `Cl[C@H]1OCCO[C@@H]1Cl`, the Potency result (in assay [1]; in assay [2]; with Aromatase (Homo sapiens)) was “inactive” in each case. Moreover, the call in assay [4] and in assay [8] was inactive.

Consider `CNC(=O)O/N=C/C(C)(C)S(C)=O` (centres undefined), for which the Potency result (in assay [1]; in [2]; in assay [3]; in assay [6]; in the assay with Aromatase (Homo sapiens)) was “inactive” each time. The compound was called inactive in assay [4], in [5], in assay [7] and in [8].

Take `CC(C)(C)C(=O)CCl`: the Potency result (in [3]; in [6]; in the assay with Aromatase (Homo sapiens)) was “inactive” throughout. Moreover, the compound was called inactive in assay [4], in assay [5], in assay [7] and in assay [8].
